Test results published in PubChem BioAssay.
Active and inactive are the calls of the source.

Key:
[1] = system: Plasmodium falciparum Sir2 (PF13_0152, Sir2A); assay: pfSir2 binders on small-molecule microarrays, primary screen, biochemical, small-molecule microarray, 635 nm fluorescence (AID 1098); conditions: small-molecule microarray binding, fluorescence 635 nm; higher = more signal;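 further: score merges spot fluorescence intensity with its signal-to-noise ratio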
[2] = small-molecule microarray binders of probe aDKK1, primary screen, biochemical, biotinylated probe, 635/667 nm fluorescence (AID 1099); conditions: higher = more signal;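 further: score merges 667nm spot fluorescence with signal to noise across triplicate slides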
[3] = small-molecule microarray binders of probe aCHRDL2, primary screen, biochemical, biotinylated probe, 635/667 nm fluorescence (AID 1100); conditions: higher = more signal
[4] = splicing luciferase reporter signal modulators, primary screen, spliceosome inhibition project, cell-based, HEK293, splice +/- reporter (AID 1101); conditions: luminescence, 24 h, higher = more signal, called active from +8 up or from −8 down;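 further: HEK293 cells carrying a splicing-competent luciferase reporter gene; test concentration not given here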
[5] = target: Fibroblast growth factor 10 (Homo sapiens) (UniProt O15520); assay: FGF10 binders on small-molecule microarrays, primary screen, biochemical, small-molecule microarray, 635 nm fluorescence (AID 1102); conditions: FGF10 binding, fluorescence 635 nm, higher = more signal
[6] = system: glycogen synthase kinase-3 (GSK3A per assay name; protocol says GSK3B); assay: GSK3 binders on small-molecule microarrays, primary screen, biochemical, small-molecule microarray, 635 nm fluorescence, GSK3A (AID 1103); conditions: small-molecule microarray binding, fluorescence 635 nm; higher = more signal; further: the record names both GSK3A and GSK3B
[7] = target: Epidermal growth factor receptor (Homo sapiens) (UniProt P00533); assay: EGFR binders on small-molecule microarrays, primary screen, biochemical, small-molecule microarray, 635 nm fluorescence (AID 1104); conditions: EGFR binding, higher = more signal;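 further: score merges 667 nm emission intensity with spot signal to noise over triplicate slides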
[8] = target: Follistatin-related protein 3 (Homo sapiens) (UniProt O95633); assay: FSTL3 binders on small-molecule microarrays, primary screen, biochemical, small-molecule microarray, 635 nm fluorescence (AID 1105); conditions: FSTL3 binding, higher = more signal;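 further: score merges emission near 667 nm and signal to noise per printed spot across three slides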
[9] = target: Dickkopf-related protein 1 (Homo sapiens) (UniProt O94907); assay: DKK1 binders on small-molecule microarrays, primary screen, biochemical, small-molecule microarray, 635 nm fluorescence scan (AID 1106); conditions: DKK1 binding, higher = more signal;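 further: score merges emission near 667 nm with signal to noise over three replicate slides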
[10] = system: Inhibin beta A chain (activin A); assay: INHBA (activin A) binders on microarrays, primary screen, biochemical, small-molecule microarray, 635 nm fluorescence scan (AID 1107); conditions: small-molecule microarray binding, higher = more signal;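 further: mouse activin A protein probed at 4.33 µg/mL on printed slides; score merges bound-protein fluorescence near 667 nm with spot signal-to-noise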
[11] = system: Human papillomavirus type 1a protein E7 (residues 44-93); assay: HPV1a E7 fragment binders on microarrays, primary screen, biochemical, small-molecule microarray, residues 44-93, 635 nm fluorescence (AID 1108); conditions: small-molecule microarray binding, fluorescence 635 nm; higher = more signal;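 further: E7 fragment applied at 1 µg/mL in TBST for 1 h at 4 C; score combines spot fluorescence with its signal to noise ratio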
[12] = modulators of HCV replicon luciferase signal, primary screen, HCV replication inhibitor project, Huh7 cells, luciferase reporter (AID 1109); conditions: 48 h, higher = more signal;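 further: huh7 hepatoma cells harbouring a luciferase neomycin HCV replicon reporter; luciferase luminescence as measure of HCV replicon replication; test concentration not given here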
[13] = target: Left-right determination factor 2 (Homo sapiens) (UniProt O00292); assay: LEFTY2 binders on small-molecule microarrays, primary screen, biochemical, small-molecule microarray, 635 nm fluorescence scan (AID 1110); conditions: LEFTY2 binding, higher = more signal
[14] = target: Calmodulin-1 (Homo sapiens) (UniProt P0DP23); assay: CALM1 binders on microarrays, EGTA buffer, profiling panel, biochemical, small-molecule microarray, Cy5-labelled CALM1 (AID 1111); conditions: Cy5-CALM1 binding fluorescence, higher = more signal;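 further: labelled calmodulin applied in Tris saline Tween buffer holding calcium plus EGTA and DTT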
[15] = target: Calmodulin-1 (Homo sapiens) (UniProt P0DP23); assay: calcium-bound CALM1 binders on microarrays, profiling panel, artefact control for SMM control-protein annotation, biochemical, small-molecule microarray, Cy5-labelled CALM1, plus calcium (AID 1112); conditions: Cy5-CALM1 binding fluorescence, higher = more signal;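 further: score merges spot fluorescence with signal to noise from triplicate slides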
[16] = small-molecule microarray binders of probe aWnt5a, primary screen, biochemical, biotinylated probe, 635/667 nm fluorescence (AID 1113); conditions: higher = more signal;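 further: score merges 667 nm fluorescence intensity with signal-to-noise per printed feature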
[17] = small-molecule microarray binders of probe aShh, primary screen, biochemical, biotinylated probe, 635/667 nm fluorescence (AID 1114); conditions: higher = more signal;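 further: probe is biotin-labelled aShh protein from a stem cell growth factor screen; measures binding of labelled protein to compounds printed on the slide; score merges feature fluorescence at 667 nm with signal-to-noise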
[18] = small-molecule microarray binders of probe aNog, primary screen, biochemical, biotinylated probe, 635/667 nm fluorescence (AID 1115); conditions: higher = more signal;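 further: probe is biotinylated aNog protein used at 0.15 µg/mL for 1 h at 4 C; z-score combines 667 nm fluorescence of each spot with its signal to noise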
[19] = target: Torsin-1A-interacting protein 1 (Homo sapiens) (UniProt Q5JTV8); assay: LAP1 binders from COS7 cell lysate, primary screen, small-molecule microarray, 635/667 nm fluorescence (AID 1116); conditions: COS7-hLAP1 lysate binding, 635 nm fluorescence, higher = more signal
[20] = target: Alpha-bungarotoxin (Bungarus multicinctus) (UniProt P60615); assay: alpha-bungarotoxin binders on microarray, profiling panel, artefact control for SMM control protein annotation, biochemical, small-molecule microarray, Alexa647 label, 635/667 nm fluorescence (AID 1117); conditions: alpha-BTX-A647 binding fluorescence, higher = more signal
Chain of Alpha-bungarotoxin (Bungarus multicinctus) (P60615 whole entry, looked up): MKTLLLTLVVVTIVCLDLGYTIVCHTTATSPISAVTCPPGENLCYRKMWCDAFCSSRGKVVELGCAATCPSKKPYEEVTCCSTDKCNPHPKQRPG

Chain of Epidermal growth factor receptor (Homo sapiens) (P00533 whole entry, looked up): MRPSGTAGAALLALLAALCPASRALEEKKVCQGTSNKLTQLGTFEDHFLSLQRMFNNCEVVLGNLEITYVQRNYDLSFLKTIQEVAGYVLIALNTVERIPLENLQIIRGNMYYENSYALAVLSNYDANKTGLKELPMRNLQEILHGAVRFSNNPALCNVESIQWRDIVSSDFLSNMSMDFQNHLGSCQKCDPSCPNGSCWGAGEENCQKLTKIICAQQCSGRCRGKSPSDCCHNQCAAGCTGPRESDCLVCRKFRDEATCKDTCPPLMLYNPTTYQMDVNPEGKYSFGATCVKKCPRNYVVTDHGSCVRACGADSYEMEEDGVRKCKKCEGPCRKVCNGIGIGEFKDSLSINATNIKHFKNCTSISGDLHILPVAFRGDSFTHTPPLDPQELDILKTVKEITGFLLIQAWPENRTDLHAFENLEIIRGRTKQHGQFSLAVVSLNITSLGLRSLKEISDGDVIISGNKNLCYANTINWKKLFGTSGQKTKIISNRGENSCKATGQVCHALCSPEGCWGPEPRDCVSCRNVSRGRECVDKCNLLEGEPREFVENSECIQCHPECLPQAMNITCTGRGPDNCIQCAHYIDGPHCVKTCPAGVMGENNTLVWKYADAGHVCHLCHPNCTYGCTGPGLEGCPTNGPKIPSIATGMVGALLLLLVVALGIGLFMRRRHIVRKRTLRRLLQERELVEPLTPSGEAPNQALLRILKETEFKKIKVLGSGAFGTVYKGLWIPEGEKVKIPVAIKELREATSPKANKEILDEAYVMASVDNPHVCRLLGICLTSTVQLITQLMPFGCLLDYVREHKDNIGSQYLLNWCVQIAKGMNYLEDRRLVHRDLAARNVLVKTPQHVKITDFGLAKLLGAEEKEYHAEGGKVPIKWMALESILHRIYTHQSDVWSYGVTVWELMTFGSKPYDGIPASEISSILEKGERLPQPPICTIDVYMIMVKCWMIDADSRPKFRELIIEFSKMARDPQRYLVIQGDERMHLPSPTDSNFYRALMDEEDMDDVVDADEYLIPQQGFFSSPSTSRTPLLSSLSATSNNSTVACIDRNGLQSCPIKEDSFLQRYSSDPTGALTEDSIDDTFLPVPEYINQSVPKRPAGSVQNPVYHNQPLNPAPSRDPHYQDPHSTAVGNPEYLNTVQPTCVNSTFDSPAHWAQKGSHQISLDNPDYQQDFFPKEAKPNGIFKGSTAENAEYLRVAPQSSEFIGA
Chain of Dickkopf-related protein 1 (Homo sapiens) (O94907 whole entry, looked up): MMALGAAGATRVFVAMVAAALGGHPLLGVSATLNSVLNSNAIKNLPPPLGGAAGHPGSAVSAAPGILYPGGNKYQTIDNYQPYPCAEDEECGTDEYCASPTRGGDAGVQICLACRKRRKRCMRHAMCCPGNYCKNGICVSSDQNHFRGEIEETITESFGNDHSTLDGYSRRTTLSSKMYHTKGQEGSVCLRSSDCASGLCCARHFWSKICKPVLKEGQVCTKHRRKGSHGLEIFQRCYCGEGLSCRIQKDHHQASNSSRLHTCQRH
Chain of Torsin-1A-interacting protein 1 (Homo sapiens) (Q5JTV8 whole entry, looked up): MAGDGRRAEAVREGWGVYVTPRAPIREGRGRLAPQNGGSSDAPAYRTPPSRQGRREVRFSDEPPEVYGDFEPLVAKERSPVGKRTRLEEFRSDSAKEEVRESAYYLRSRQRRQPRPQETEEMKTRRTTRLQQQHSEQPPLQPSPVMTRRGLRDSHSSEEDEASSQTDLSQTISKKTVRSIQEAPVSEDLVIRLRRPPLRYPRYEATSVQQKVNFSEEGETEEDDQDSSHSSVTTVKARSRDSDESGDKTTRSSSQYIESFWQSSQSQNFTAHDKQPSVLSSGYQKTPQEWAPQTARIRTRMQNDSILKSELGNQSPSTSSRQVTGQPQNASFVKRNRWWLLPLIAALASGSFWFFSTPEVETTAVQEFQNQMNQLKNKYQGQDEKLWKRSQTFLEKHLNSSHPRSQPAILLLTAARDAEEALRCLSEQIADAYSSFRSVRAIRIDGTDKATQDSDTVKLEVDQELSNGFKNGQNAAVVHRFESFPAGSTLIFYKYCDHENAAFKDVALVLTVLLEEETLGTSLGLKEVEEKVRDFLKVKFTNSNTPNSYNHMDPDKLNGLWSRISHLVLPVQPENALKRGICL
Chain of Follistatin-related protein 3 (Homo sapiens) (O95633 whole entry, looked up): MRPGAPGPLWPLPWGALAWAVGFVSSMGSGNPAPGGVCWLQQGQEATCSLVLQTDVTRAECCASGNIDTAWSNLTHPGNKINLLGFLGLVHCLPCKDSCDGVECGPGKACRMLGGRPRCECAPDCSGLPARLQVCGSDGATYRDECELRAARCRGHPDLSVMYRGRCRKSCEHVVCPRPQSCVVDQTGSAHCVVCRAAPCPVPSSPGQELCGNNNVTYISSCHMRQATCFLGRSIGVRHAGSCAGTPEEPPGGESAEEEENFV
Chain of Left-right determination factor 2 (Homo sapiens) (O00292 whole entry, looked up): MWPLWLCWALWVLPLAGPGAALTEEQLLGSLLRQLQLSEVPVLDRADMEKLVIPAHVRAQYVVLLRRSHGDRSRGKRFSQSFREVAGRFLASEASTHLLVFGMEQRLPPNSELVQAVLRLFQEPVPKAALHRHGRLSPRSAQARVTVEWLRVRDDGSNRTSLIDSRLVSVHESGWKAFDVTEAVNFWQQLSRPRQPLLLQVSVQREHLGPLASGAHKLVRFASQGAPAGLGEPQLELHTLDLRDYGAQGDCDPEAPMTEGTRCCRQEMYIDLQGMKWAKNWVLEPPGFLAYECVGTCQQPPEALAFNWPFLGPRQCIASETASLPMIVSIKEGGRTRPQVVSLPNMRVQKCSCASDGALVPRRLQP
Chain of Fibroblast growth factor 10 (Homo sapiens) (O15520 whole entry, looked up): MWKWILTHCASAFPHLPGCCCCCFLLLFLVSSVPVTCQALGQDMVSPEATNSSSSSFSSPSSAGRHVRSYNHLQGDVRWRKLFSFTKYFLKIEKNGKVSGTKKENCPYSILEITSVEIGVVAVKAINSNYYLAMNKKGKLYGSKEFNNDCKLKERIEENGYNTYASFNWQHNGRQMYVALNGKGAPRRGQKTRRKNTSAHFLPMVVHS

SMILES | composite z-score [1] | composite z-score [2] | composite z-score [3] | z-score [4] | composite z-score [5] | composite z-score [6] | composite z-score [7] | composite z-score [8] | composite z-score [9] | composite z-score [10] | composite z-score [11] | z-score [12] | composite z-score [13] | composite z-score [14] | composite z-score [15] | composite z-score [16] | composite z-score [17] | composite z-score [18] | composite z-score [19] | composite z-score [20]
NC(=O)N1C(=O)C2C(C1=O)C1C=C(CCCO)C2C(c2ccc(CN3CCCC3)cc2)N1Cc1cc2c(cc1Br)OCO2 (stereo not given) | -0.0167 | -0.204 | 0.228 | 0.343 (inactive) | 0.325 | 0.177 | -0.287 | -0.0816 | 0.388 | 0.45 | -1.36 | -1.51 | 0.943 | -0.666 | -0.361 | -0.128 | 0.0796 | -0.252 | 0.187 | -0.493
O=C(NC1CC1)[C@@H]1c2ccccc2C(=O)N(Cc2cc(C(F)(F)F)cc(C(F)(F)F)c2)[C@H]1c1ccc(CO)cc1 | 0.965 | -0.534 | -0.47 | -0.261 (inactive) | 0.105 | -0.436 | -0.675 | 0.075 | -0.835 | -0.547 | 1.35 | -1.02 | -0.876 | 0.146 | -0.366 | -0.0203 | -0.517 | 0.431 | -0.0446 | 0.955
N#Cc1ccc(-c2cccc(=O)o2)cc1 | 0.306 | -0.269 | -0.0642 | 0.862 (inactive) | 0.219 | 0.441 | 0.506 | 0.345 | 0.0771 | 0.254 | 0.561 | -0.0585 | 0.0266 | -0.179 | -0.564 | -0.0383 | -0.349 | 0.119 | -0.102 | 0.26
COc1cc(C(O)C2C=CC3C(=O)N(c4ccccc4)C(=O)C3N2Nc2ccccc2F)cc(OC)c1OC (stereo not given) | 1.41 | 0.521 | 0.55 | 0.392 (inactive) | 1.35 | 1.34 | -0.117 | 0.479 | -0.0657 | 0.519 | 1.48 | -0.892 | 0.2 | 1.05 | -0.383 | 0.0357 | -0.0146 | 1.11 | 0.512 | 0.983
O=C(NCc1ccc(F)cc1)[C@H]1C[C@H]2C(=O)N3CCC[C@H]3C(=O)N2[C@H]1c1ccc(O)cc1 | 0.605 | -0.294 | -0.292 | -1.62 (inactive) | -0.0335 | -0.73 | 0.192 | -0.423 | 0.889 | -0.964 | -0.512 | 0.85 | 0.124 | -0.178 | -0.386 | -0.176 | -0.366 | -0.344 | 0.424 | -0.374
O=C1O[C@H](c2ccccc2)[C@H](c2ccccc2)N2[C@H]1[C@@H](C(=O)O)[C@]1(C(=O)Nc3ccc(C#CCCO)cc31)[C@H]2c1ccc(OCCO)cc1 | -0.164 | 0.564 | 0.834 | -0.155 (inactive) | 1.12 | 1.27 | 0.0453 | 0.446 | 0.488 | 1.31 | 1.12 | -0.534 | 0.453 | 1.05 | 0.532 | -0.0472 | -0.0769 | 0.133 | 1.65 | 2.47
C=CC[C@@]12N=C(c3ccc(OCCCO)cc3)O[C@@H]1c1ccccc1N(CCC)C2=O | 1.58 | 0.257 | 0.952 | -0.457 (inactive) | 0.85 | 1.25 | 0.153 | 1.15 | -0.0879 | 1.19 | 1.35 | -2.18 | 0.271 | 0.106 | -0.242 | -0.0485 | 0.337 | 0.164 | 1.2 | 1.77
Cc1ccc(F)cc1S(=O)(=O)N[C@H]1CCN(Cc2ccc(OC(C)C)cc2)C1 | 1.23 | -0.322 | -0.747 | -0.24 (inactive) | 0.44 | 0.0619 | -0.437 | 0.195 | 0.577 | -0.22 | 1.34 | -3.4 | 0.379 | -0.781 | -1.43 | -0.187 | -0.0959 | -0.131 | 0.228 | -0.494
CC1CC/C=C\[C@H]2OC34C=CCN(c5ccc6ccccc6c5)C(=O)[C@H]3N(C(C)CO)C(=O)[C@@H]4C2C(=O)O1 (stereo not given in full) | 1.38 | -0.087 | 0.404 | 0.0493 (inactive) | -0.83 | -1.36 | -0.975 | -1.04 | -0.591 | 0.265 | -1.11 | -0.942 | -0.82 | -0.69 | -0.607 | -0.146 | -0.291 | -0.21 | -0.26 | -0.758
CC=CC(O)C1C=CC2C(=O)NC(=O)C2N1Nc1ccc(Cl)cc1Cl (stereo not given) | 0.547 | 0.171 | 0.55 | 1.9 (inactive) | 0.506 | -1.11 | 0.277 | 0.46 | 0.522 | 1.42 | 0.342 | -0.0813 | 0.483 | 0.498 | 0.0224 | -0.0194 | 0.199 | 0.353 | 0.685 | 0.64
COC(=O)C(CC#Cc1ccc2c(c1)[C@]1(C(=O)N2)[C@H](c2ccc(OCCO)cc2)N2[C@H](c3ccccc3)[C@H](c3ccccc3)OC(=O)[C@H]2[C@@H]1C(=O)N1CCCCCCC1)C(=O)OC | 1.8 | 2.65 | 1.3 | 0.191 (inactive) | 1.18 | 1.37 | 1.64 | 1.63 | 2.14 | 1.64 | 1.32 | -0.851 | 1.62 | 2.73 | 1.29 | 1.25 | 2.81 | 2.33 | 4.91 | 2.62
CN(C)C(=O)[C@@]1(Cc2ccccc2CN=[N+]=[N-])COC(c2ccc(OCCCO)cc2)=N1 | 0.508 | 0.42 | 1.01 | -0.51 (inactive) | -0.0391 | -0.958 | -0.916 | -0.522 | -1.19 | 0.744 | 1.37 | -2 | -1.09 | 0.809 | 0.812 | -0.0478 | 0.0483 | -0.226 | -0.383 | 1.3
O=C1O[C@@H](c2ccccc2)[C@@H](c2ccccc2)N2[C@@H](c3ccc(OCCO)cc3)[C@]3(C(=O)Nc4ccc(C#CC5(O)CCCCCC5)cc43)[C@@H](C(=O)O)[C@H]12 | 1.46 | 0.623 | 0.457 | -0.702 (inactive) | 0.372 | 0.995 | 0.146 | 0.401 | -0.0236 | 0.2 | 0.349 | -0.687 | 0.109 | 1.29 | 1.03 | -0.0495 | 0.0902 | -0.0047 | 0.835 | 0.987
C=C(COC)/C(=C/C[C@@H](OC(C)=O)c1ccccc1OCCO)c1cnc2ccccc2c1 | 1.24 | -0.151 | -0.112 | 0.617 (inactive) | 1.39 | 0.344 | 0.26 | 1.44 | 0.336 | 1.78 | 1.17 | -1.95 | 0.248 | 0.35 | -0.716 | -0.1 | 0.0796 | 0.329 | 1.73 | 1.56
COC(=O)[C@@]1(Cc2ccc(OC)cc2)[C@H]2c3cc(C(=O)N4CCCC4)n(Cc4c(CO)[nH]cc(C)c4=O)c3C[C@H]2CN1C(=O)c1ccccc1 | 0.488 | 2.01 | 1.13 | -1.14 (inactive) | 0.404 | 0.237 | -0.0221 | 0.158 | -0.59 | 1.02 | -0.78 | -1.4 | -0.181 | 2.05 | 0.593 | 0.0328 | -0.156 | 0.947 | 2.32 | 0.12
COc1ccc([Si](C)(C)[C@H]2[C@H](CC(=O)N3Cc4ccccc4C[C@H]3CO)O[C@@]3(C(=O)N(c4ccccc4)c4ccccc43)[C@@H]2C)cc1 | 1.64 | -0.179 | -0.339 | -0.691 (inactive) | 1.11 | 1.27 | 1.13 | 1.45 | 0.75 | 1.47 | 1.35 | -3.46 | 0.949 | 0.392 | -0.987 | 0.127 | -0.0119 | -0.542 | 1.7 | 1.69
